Hits are enriched below; roughly 31% of the tested compounds scored in any of these assays.
CYP2C19 activ: cytochrome P450 2C19 (human) activation; P33261; recombinant CYP2C19, luciferin-H EGE luminescence; active compounds read high; 0 = fully inhibited enzyme, 1 = untreated enzyme; activation factor at 5 µM; 96,000 tested, under 10 active;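 active = activation factor of at least 2 at 5 µM in the primary screen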;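 also: 0 = wells with 2.5 mM tranylcypromine and 1 = vehicle-only wells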
CYP2C9 act: activators of human CYP2C9; P11712; recombinant CYP2C9, luciferin-H conversion, luminescence; active compounds read high; factor 1 = untreated enzyme, 0 = blocked; activation factor at 5 µM; 96,000 tested, 1.4% active; AID 1024;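 active = activation factor of 2 or more for CYP2C9 at a 5 µM dose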;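 also: 0 = sulfaphenazole-blocked wells and 1 = vehicle-only wells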
Target sequence (P11712 whole entry, looked up): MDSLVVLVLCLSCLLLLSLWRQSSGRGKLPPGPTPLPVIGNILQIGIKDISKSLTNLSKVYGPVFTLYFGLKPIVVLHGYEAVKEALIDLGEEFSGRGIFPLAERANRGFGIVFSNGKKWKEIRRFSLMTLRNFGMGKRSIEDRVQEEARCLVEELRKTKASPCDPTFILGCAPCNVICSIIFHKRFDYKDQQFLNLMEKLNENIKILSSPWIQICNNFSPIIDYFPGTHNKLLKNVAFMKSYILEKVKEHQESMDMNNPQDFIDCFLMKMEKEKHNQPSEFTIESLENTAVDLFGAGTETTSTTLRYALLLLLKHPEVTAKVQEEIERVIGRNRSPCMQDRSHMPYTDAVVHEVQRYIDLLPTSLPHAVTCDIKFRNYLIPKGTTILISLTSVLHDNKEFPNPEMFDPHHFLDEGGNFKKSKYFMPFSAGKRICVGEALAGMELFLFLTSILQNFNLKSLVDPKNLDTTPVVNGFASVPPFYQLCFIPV
CYP2C9 inhib: human CYP2C9 inhibition; CYP2C9 Supersomes, luciferin-H conversion, luminescence; inhibition, % at 5 µM; 96,000 tested, 20% active; AID 777;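 active = blocking of liver enzyme CYP2C9 beyond about 50% at 5 µM, limit read from the data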
CYP2C19 inhib: inhibitors of human CYP2C19. 96,000 tested, 21% active. CYP2C19 Supersomes, luciferin-H EGE luminescence, 30 min. AID 778. inhibition, % at 5 µM. P33261;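 active = CYP2C19 inhibition above a set limit at 5 µM in the primary screen, cut at about 50% in these data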;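 also: plate controls were negative control wells for no effect and 2.5 mM tranylcypromine positive control for full effect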
An asterisk follows results filed as active.

SMILES	CYP2C19 activ	CYP2C9 act	CYP2C9 inhib	CYP2C19 inhib
Cc1nn(-c2ccccc2)c(C)c1/C=N/N1CCN(c2ccccc2)CC1	0.9	0.9	9	10
CCCCCCOC(=O)Cc1c(C)nc(-c2ccccc2)[nH]c1=O	0.8	1	-2	22
O=C(CC1(C(=O)O)CCCC1)N1CCOCC1	0.8	0.5	48	21
Cc1ccc(-n2c(C)cc(C(=S)N3CCOCC3)c2C)cc1C	0.1	0.6	37	87*
O=C(COC(=O)c1ccccc1OCc1ccccc1Cl)NC1CC1	0.5	0.5	45	53*
COc1ccc(C(=O)NNC(=O)CSc2nnc(COc3ccccc3)n2C)cc1	0.9	0.8	22	6
CC(=O)NCCOc1ccc2oc3ccccc3c2c1	0.9	0.9	8	6
CC(NC(=O)C1CCN(S(=O)(=O)N2CCCCCC2)CC1)c1ccccc1 (stereo not drawn)	0.8	0.8	18	22
COc1ccc(NC(=S)NNC(=O)OC(C)(C)C)cc1OC	0.9	1	-1	12
Cc1ccccc1N=C1NC(=O)CC(c2ccccc2)S1 (stereo not drawn)	0.4	0.7	32	63*
CC(C)(C)n1nnnc1C(c1cccs1)N(Cc1ccc(Cl)cc1)CC1CCCO1 (stereo not drawn)	0.7	0.7	29	31
CCOC(=O)N1CCN(C(=O)c2cc(-n3cnnc3)ccc2Cl)CC1	1	1.1	-7	2
CCCc1cc(=O)n2[nH]c(C)cc2n1	1.1	1.1	-7	-6
COc1ccc(/C=C2/N=C(c3cccs3)OC2=O)cc1OC(C)C	0.8	0.3	72*	24
Cc1occc1C(=O)N/N=C/c1cccs1	0.6	0.9	15	42
COC(=O)c1ccccc1NC(=O)CN1C(=O)c2ccccc2S1(=O)=O	0.9	1	3	13
Cc1ccc(-c2noc(CSc3nnnn3C3CCCCC3)n2)cc1	0.8	0.7	32	21
CCc1cc2cc(C(=O)N3CCN(Cc4ccccc4)CC3)sc2s1	0.5	0.9	9	46
NC(=O)C1CCN(C(=O)c2ccc(NC3=NC4CS(=O)(=O)CC4S3)cc2)CC1 (stereo not drawn)	1.1	1	2	-6
CCC(=O)/C=C1\Sc2ccc(OC)cc2N1CC	0.7	0.8	25	34
CCSc1nc(C)c(C(C)=O)cc1C#N	0.7	0.9	10	26
N#CCSc1nc(Nc2ccc3c(c2)OCO3)c2ccccc2n1	0.8	0.2	80*	19
C#CC(=O)N(c1ccc(OC)c(OC)c1)C(C(=O)NC1CCCC1)c1cccs1 (stereo not drawn)	0.9	0.9	8	10
CC(=O)NCC(=O)OCC(=O)c1ccc2ccccc2c1	1	1	3	-2
CS(=O)(=O)N(Cc1ccccc1)c1ccc(C(=O)N2CCN(c3cccc(Cl)c3)CC2)cc1	0.1	0	98*	92*
SMILES	CYP2C19 activ	CYP2C9 act	CYP2C9 inhib	CYP2C19 inhib
O=C(CN1C(=O)c2ccccc2S1(=O)=O)c1ccccc1	0.8	0.8	23	19
O=C(CN(Cc1ccc(F)cc1)C(=O)c1ccco1)NCc1ccc(F)cc1	0.2	0.7	26	83*
O=S(=O)(c1ccccc1F)N(Cc1ccco1)Cc1nnc(-c2ccccc2Br)o1	0.5	0.3	68*	50*
O=C(NCc1ccco1)C12CN(Cc3ccccc3)CC1C(c1cccc([N+](=O)[O-])c1)=NO2 (stereo not drawn)	0.8	0.8	17	20
CCc1nnc(NC(=O)CSc2nnc3ncccn23)s1	0.3	0.6	35	68*
CSc1nnc([C@@H](NC(=O)OC(C)(C)C)C(C)C)o1	0.6	0.8	21	38
O=C(CCN1C(=O)C2C3C=CC(C3)C2C1=O)NCCc1ccccc1 (stereo not drawn)	0.8	0.9	11	15
O=C(NCCNC(=O)c1cc(OCC(F)(F)F)ccc1OCC(F)(F)F)Nc1ccccc1	0.8	0.4	57*	22
O=C(NCc1ccco1)C(c1cccs1)N(C(=O)C1COc2ccccc2O1)c1cccc(O)c1 (stereo not drawn)	0	0.1	94*	97*
CCOC(=O)c1ccccc1NC(=O)CCNC(=O)Cn1cnc2ccccc2c1=O	1	0.5	52*	-3
CCSc1nnc(NC(=O)C(C)(C)C)s1	0.5	0.6	36	52*
CCCCCCCOc1ccc(OC(=O)c2cccnc2)cc1	0.3	0.2	77*	66*
COc1ccc(Br)cc1/C=c1\sc2nc(-c3ccco3)nn2c1=O	0.4	0.4	61*	62*
CCOC(=O)c1ncn2c1C(=O)OC2(C)C	0.9	0.9	9	12
COc1cccc(C(=O)Nc2ccc(NC(C)=O)cc2)c1	0.7	0.9	12	27
Cc1c(Br)cc(-c2nnco2)cc1Br	1.1	2.9*	-189	-10
COc1nc(-c2ccc(C)cc2)ccc1-c1noc(-c2cccnc2)n1	0.7	0.6	42	27
O=C1CCCc2c1nc(-c1ccccc1)n2O	1	1.1	-8	2
C=CCN1C(=Nc2cccnc2)SCC1(O)c1ccc(C)cc1 (stereo not drawn)	0	0.2	78*	95*
CCOC(=O)c1oc2ccccc2c1NC(=O)c1cccc(OC)c1OC	0.3	0.3	66*	67*
CC1(C)CC(=O)C2=C(C1)OC(c1ccncc1)C(C#N)=C2N (stereo not drawn)	0.8	0.7	30	17
Cc1cccc(NC(=S)N/N=C/c2cccc([N+](=O)[O-])c2)c1	1	1	0	3
Cc1ccc(N(C)C(=O)N2CCN(S(=O)(=O)c3ccc(C)cc3)CC2)cc1	0.1	0.4	56*	95*
CCOc1cc(CNc2ccc(OC)cc2)cc(Br)c1OCC(=O)NC(C)(C)C	0.5	0.4	59*	52*
O=C(c1ccc(C#CC2(O)CCCCC2)cc1)N1CCN(C(c2ccccc2)c2ccccc2)CC1	0.6	0.3	68*	39
SMILES	CYP2C19 activ	CYP2C9 act	CYP2C9 inhib	CYP2C19 inhib
O=C(CCN1C(=O)c2cccnc2C1=O)NC1CCCCCC1	1	1.2	-17	-3
CS(=O)(=O)N1CCCC(C(=O)NCCN2CCC(Cc3ccccc3)CC2)C1 (stereo not drawn)	0.4	1.1	-7	64*
CCN(CC)C(=O)CN(C)S(=O)(=O)c1cccc2nsnc12	1.1	1.1	-11	-8
CCOc1ncccc1C(=O)OCC(=O)Nc1c(C)cc(C)cc1C	0.4	0.6	44	60*
CCOc1ccc(-c2nnc(SCc3nnc(-c4ccccc4)o3)n2-c2ccccc2F)cc1	1	0.9	6	4
COc1ccc(C2C=C(c3ccc(C)c(C)c3)Nc3ncnn32)c(OC)c1OC (stereo not drawn)	0	0.1	92*	96*
COc1ccccc1/C=C/C(=O)NC(=S)N(C)C1CCCCC1	0.9	2.6*	-164	14
CCOC(=O)c1nn(-c2ccccc2C)c(=O)c(C#N)c1C	0.4	0.9	8	65*
CCOc1ccccc1CNC(=O)Cn1c(=O)oc2ccccc21	0.6	1.2	-23	37
CCOc1cc(S(=O)(=O)N2CCCCC2)ccc1Cl	0.3	2.5*	-148	71*
Nn1c(Nc2ccccc2)nc2sc3c(c2c1=O)CCC3	0.3	0	98*	75*
